Sampled rows, rich in hits. Any-hit rate of the full collection: about 4.7%.
MLLE-PAM2 inh – inhibitors of microRNA-mediated deadenylation, human PABP1 MLLE binding. P11940. GST-MLLE / FITC-PAM2 fluorescence polarization. inhibition, % at 20 µM. 360,000 tested, 0.36% active. AID 588489; in the data active means inhibition above about 35%, passing the limit was not always enough;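 further: plate controls were DMSO wells with GST-MLLE for no effect and wells lacking GST-MLLE protein for full effect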
UBC9 SUMO inh – inhibitors of human SUMOylation (UBC9); P63279; 290,000 tested, 0.36% active; inhibition, % at 35 µM; HTRF SUMOylation assay, SAE1/SAE2 + UBC9, in vitro; in the data active means inhibition above about 50%, passing the limit was not always enough; inconclusive means no clear call, values can overlap the other calls
Target sequence (P63279 whole entry, looked up): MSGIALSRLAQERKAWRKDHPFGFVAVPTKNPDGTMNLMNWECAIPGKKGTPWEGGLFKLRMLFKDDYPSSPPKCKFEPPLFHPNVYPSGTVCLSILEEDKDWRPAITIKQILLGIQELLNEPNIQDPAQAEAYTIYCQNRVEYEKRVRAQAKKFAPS
PABP polyA inh – blocks human PABP binding to poly(A) RNA | 290,000 tested, 1% active | AID 2014 | fluorescence polarization | inhibition, % at 35 µM;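 further: calls also rest on retests at 20 µM and on dose response follow-up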
eIF4H inh – inhibitors of RNA binding by human eIF4H. Q15056. eIF4H fluorescence polarization binding assay. inhibition, % at 35 µM. 290,000 tested, 0.94% active. AID 2012;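 further: calls also rest on retests at 20 µM and on dose response follow-up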
ALR inh – human ALR oxidase inhibition via reduced H2O2; P55789; purified ALR, DTT oxidation, H2O2 HRP-luminol luminescence; AID 485317; inhibition, % (test concentration not listed); 290,000 tested, 3.8% active;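 active means mean replicate inhibition above about 79%, with every replicate also reaching it, limit read from the data; inconclusive means only one of the two criteria met; inactive means mean below limit and not every replicate reaching it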
Efflux pump mplx – antifungal efflux pump inhibition, Nile Red retention | S. cerevisiae Candida pump triplex | inhibition, % at 10 µM | 330,000 tested, 0.44% active | AID 485275;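 active means plate passing quality check with inhibition over a set limit, or well fluorescence over plate mean plus 4 SD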;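 further: Nile Red retained in pooled yeast measured as flow cytometry median fluorescence; 0% = buffer negative control and 100% = Enniatin B positive control; higher means more Nile Red kept so more efflux inhibition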
An asterisk follows results filed as active; u = inconclusive; x = no result given; + = active, no number. Unless noted, how the calls were made is not given here.

SMILES	MLLE-PAM2 inh	UBC9 SUMO inh	PABP polyA inh	eIF4H inh	ALR inh	Efflux pump mplx
COC(=O)C(/C=N/OCc1ccc([N+](=O)[O-])cc1)NC(=O)c1ccccc1 (stereo unspecified)	4	12	+	u	15	0
COc1ccc(OC)c(NC(=O)c2ccc3c(=O)n(CCc4ccccc4)c(=S)[nH]c3c2)c1	-42	14	-4	2	x	0
Cc1csc(NC(=O)/C=C/c2ccco2)n1	-6	16	+	82	4	-2
COc1ccc(NCc2nc3ccccc3n2C)cc1	4	16	-4	-5	98*	0
COC(=O)CCCCCCCCCC[N+]1(C)CCCCC1	-134	3	-4	-6	x	0
Cn1cccc1CC(=O)N/N=C/C=C/c1ccco1	-13	80*	-6	99	-57	0
COc1ccc(/C(N)=N/OC(=O)CSc2ccc(C)cc2)cc1OC	19	-20	-2	10	-4	0
Nc1ccc(-c2nc3cc(N)ccc3n2CCO)cc1	-3	u	6	-2	98*	0
O=C(N/N=C1/CCSC1)c1cc(Br)ccc1O	14	6	14	13	93*	0
COc1ccc(S(N)(=O)=O)cc1C(=O)OCC(=O)N1CC(=O)Nc2ccccc21	18	x	x	x	x	x
COc1ccc(CCN(C)Cc2ccc(OCc3ccccc3)c(OC)c2)cc1OC	-7	-19	2	11	99*	0
Oc1ccc(-c2cn3c(n2)SCC3)cc1	21	-1	12	-1	65	0
Nc1ncnc2c1ncn2[C@@H]1O[C@H](CNC(=O)[C@H](N)Cc2cscn2)[C@@H](O)[C@H]1O	1	x	x	x	x	0
CCOC(=O)C1CCCN(c2c(NCCc3cccc(C)c3)c(=O)c2=O)C1 (stereo unspecified)	-1	-1	-3	1	-5	0
COc1ccc(/C=C(\CC(=O)O)c2nc3ccccc3s2)cc1O	3	10	0	9	92*	0
Cc1ccccc1C(=O)Nc1ccnn1C1CCN(C(=O)c2cnsn2)CC1	-14	-2	1	-10	-9	0
Cc1cc(C)n(-c2cc(C(=O)O)cc(C(=O)O)c2)n1	12	10	-8	-8	-6	0
CC(OC(=O)c1ccc(NC(=O)CC#N)cc1)C(=O)Nc1ccc2c(c1)OCCO2 (stereo unspecified)	-10	x	x	x	97*	0
C=CCNc1nc(Nc2ccc(OC)c(OC)c2)c2sc(-c3ccccc3)cc2n1	-4	x	x	x	x	x
COc1ccc(CCNC(=O)Cc2cccc(C(F)(F)F)c2)cc1OC	32	9	-4	-18	-7	0
CCc1ccc(NC(=O)CSc2nc3ccccc3nc2N2CCCC2)cc1	7	-6	10	0	88*	0
Cc1[nH]c2ccccc2c1N=Nc1ccccc1C(=O)O	-16	25	4.5*	99	0	3
Nc1ccc(-c2nc3c(Cl)c(N)ccc3[nH]2)cc1	-14	40	-3	-10	98*	0
CCCCCCN1CCN(C2CN(Cc3ccc(F)cc3)S(=O)(=O)C2)CC1 (stereo unspecified)	3	x	x	x	x	x
C=C(C)CN=CC1(C)CCC(C)=CO1 (stereo unspecified)	-10	x	x	x	x	x
SMILES	MLLE-PAM2 inh	UBC9 SUMO inh	PABP polyA inh	eIF4H inh	ALR inh	Efflux pump mplx
CCSc1ncc(/C=N/Nc2ccccc2)n1C	-3	10	-14	-2	99*	0
Cc1ccc(CN2CCN(Cc3ccc(O)cc3)CC2CCO)o1 (stereo unspecified)	0	19	0	-1	-5	0
CCOC(=O)N1CCC(N(CCN(C)C)C(=S)Nc2ccccc2OC)CC1	18	-2	4	-3	-12	0
CCCCOC(=O)C(C#N)c1nc2ccccc2nc1N1CCN(Cc2ccc3c(c2)OCO3)CC1 (stereo unspecified)	1	13	85*	54*	-17	0
O=C(CCN1CCc2ccccc2C(c2ccccc2)C1)c1ccc2c(c1)OCCO2 (stereo unspecified)	30	-26	-7	-10	97*	0
Nc1nc(N)nc(-c2cc([N+](=O)[O-])ccc2O)n1	4	x	x	x	-9	0
COc1cc(/C=N/NC(=O)c2cccc([N+](=O)[O-])c2)ccc1O	12	-9	-14	5	99*	0
COc1cc(/C=N/NC(=O)CSc2ccccn2)ccc1O	12	20	-2	-6	98*	0
CC12CCC(C(=O)N/N=C/c3ccc(O)cc3)(OC1=O)C2(C)C (stereo unspecified)	1	7	-4	5	99*	0
COc1cccc(CN2CCC(n3nccc3NC(=O)CCOc3ccccc3)CC2)c1	-4	-8	4	0	1	0
CC(=O)Nc1ccc(SCC(=O)N(C)C2CCS(=O)(=O)C2)cc1 (stereo unspecified)	30	17	-10	-15	98*	0
Cn1ccc(-c2ccccc2)n1	-4	5	-11	-6	-5	0
O=C(O)COc1ccccc1C(Nc1ccccn1)c1cc(Cl)c2cccnc2c1O (stereo unspecified)	32	2	6.4*	54*	x	0
CCn1c(CNC(C)=O)nnc1SCC(=O)c1ccc(Br)cc1	17	18	-10	-6	96*	0
O=C(c1cc(F)ccc1F)C1CCCN(C(=O)c2ccc3nccnc3c2)C1 (stereo unspecified)	-11	9	-4	-2	0	0
CCOc1c(O)ccc(/C=C2\SC(=S)NC2=O)c1[N+](=O)[O-]	6	50*	23	52	99*	0
COCc1ccc(CN2CCCCC2C(=O)Nc2ccc(Oc3ccccc3)nc2)o1 (stereo unspecified)	4	-1	-2	-5	-3	1
CN(C)c1ccc2nc3ccc(=[N+](C)C)cc-3sc2c1	14	-226	-12	u	99*	0
Cc1oc(-c2ccc(Cl)cc2)nc1CS(=O)CC(=O)NCCN1CCCC1 (stereo unspecified)	-17	20	6	0	99*	0
CN(C)c1ccc(NC(=O)c2ccc(Cn3cc([N+](=O)[O-])cn3)cc2)cc1	-1	0	-8	-6	x	0
Cc1nn(-c2ccccc2)c2[nH]c(=O)c(CNc3ccc(N4CCOCC4)cc3)cc12	-11	7	13	50	97*	0
Cc1ccc(C)c(OCC(=O)Nc2nonc2NC(=O)COc2cc(C)ccc2C)c1	9	57*	-4	-5	14	0
COc1cccc(C(=O)O)c1OS(=O)(=O)c1ccc(C)cc1	2	x	x	x	x	x
CCOC(=O)c1c(-n2c(C)cc(C=O)c2C)sc2c1CCCC2	-3	-2	-3	-9	-3	0
Nc1ncnc2c1ncn2[C@@H]1O[C@H](CCC(=O)NCc2ccccc2)[C@@H](O)[C@H]1O	3	x	x	x	x	x
CCS(=O)(=O)CCSc1nc2ccccc2s1	23	10	0	-8	99*	0
Cc1cc(=O)[nH]c(NN=Cc2cc(Br)ccc2O)n1	-15	x	x	x	x	x

Assay outcomes from PubChem BioAssay.
